Results published in PubChem BioAssay AID1159580 (chemical genetic matrix, 2015).
Screen size: about 5,500 compounds; about 2,000 (36%) were called active. Not shown: some 18% with an inconclusive outcome. Rule as the data show it: active = normalized growth mostly below about 0.91 (no sharp cut-off); inconclusive = no clear call, values can overlap the other calls; inactive = mostly above about 0.92. The list shows a part of the results.

Assay: chemical genetic growth profiling, strain panel (AID 1159580);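 also: tested at 20 µM; growth read once vehicle control cultures reached saturation at 30 °C; 1 = growth at the plate median or of vehicle wells; lower values mean less growth of the strain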
Settings: growth OD

Measured: normalized growth

O=C1[C@H](CCC(O)c2ccc(F)cc2)[C@@H](c2ccc(O)cc2)N1c1ccc(F)cc1 (some centres not stated)
inactive: S. cerevisiae deletion strains, locus YJR075W, strain HOC1, stronger effect = lower value 0.986 | S. cerevisiae deletion strains, locus YKL009W, strain mrt4, stronger effect = lower value 0.944 | S. cerevisiae deletion strains, locus YKL068W, stronger effect = lower value 0.989 | S. cerevisiae deletion strains, locus YKL085W, strain MDH1 (second series), stronger effect = lower value 0.983 | S. cerevisiae deletion strains, locus YKL085W, strain MDH1, stronger effect = lower value 0.983 | S. cerevisiae deletion strains, locus YKL160W, strain elf1, stronger effect = lower value 0.974 | S. cerevisiae deletion strains, locus YKL190W, strain CNB1, stronger effect = lower value 0.995 | S. cerevisiae deletion strains, locus YKR001C, strain vps1, stronger effect = lower value 0.968 | S. cerevisiae deletion strains, locus YKR026C, strain gcn3, stronger effect = lower value 0.961 | S. cerevisiae deletion strains, locus YKR091W, strain srl3, stronger effect = lower value 0.977 | S. cerevisiae deletion strains, locus YLL001W, strain dnm1, stronger effect = lower value 0.937 | S. cerevisiae deletion strains, locus YLL026W, stronger effect = lower value 0.977 | S. cerevisiae deletion strains, locus YLL041C, strain sdh2, stronger effect = lower value 0.967 | S. cerevisiae deletion strains, locus YLR027C, strain aat2, stronger effect = lower value 0.98 | S. cerevisiae deletion strains, locus YLR039C, strain RIC1, stronger effect = lower value 0.995 | S. cerevisiae deletion strains, locus YLR058C, strain SHM2, stronger effect = lower value 0.982 | S. cerevisiae deletion strains, locus YLR102C, strain apc9, stronger effect = lower value 0.972 | S. cerevisiae deletion strains, locus YLR113W, strain HOG1, stronger effect = lower value 1 | S. cerevisiae deletion strains, locus YLR221C, strain rsa3, stronger effect = lower value 0.986 | S. cerevisiae deletion strains, locus YLR258W, strain gsy2, stronger effect = lower value 0.972 | S. cerevisiae deletion strains, locus YLR262C, strain YPT6 (second series), stronger effect = lower value 0.988 | S. cerevisiae deletion strains, locus YLR262C, strain YPT6, stronger effect = lower value 0.978 | S. cerevisiae deletion strains, locus YLR268W, strain sec22, stronger effect = lower value 0.96 | S. cerevisiae deletion strains, locus YLR320W, strain mms22, stronger effect = lower value 0.975 | S. cerevisiae deletion strains, locus YLR330W, strain CHS5, stronger effect = lower value 0.988 | S. cerevisiae deletion strains, locus YLR342W, strain FKS1 (second series), stronger effect = lower value 1.01 | S. cerevisiae deletion strains, locus YLR342W, strain FKS1, stronger effect = lower value 0.973 | S. cerevisiae deletion strains, locus YLR357W, strain rsc2, stronger effect = lower value 0.978 | S. cerevisiae deletion strains, locus YLR370C, strain arc18, stronger effect = lower value 0.967 | S. cerevisiae deletion strains, locus YLR371W, strain rom2, stronger effect = lower value 0.971 | S. cerevisiae deletion strains, locus YLR384C, strain iki3, stronger effect = lower value 0.976 | S. cerevisiae deletion strains, locus YLR418C, strain cdc73, stronger effect = lower value 0.948 | S. cerevisiae deletion strains, locus YML016C, strain PPZ1, stronger effect = lower value 0.989 | S. cerevisiae deletion strains, locus YML032C, strain rad52, stronger effect = lower value 0.979 | S. cerevisiae deletion strains, locus YML120C, strain ndi1, stronger effect = lower value 0.968 | S. cerevisiae deletion strains, locus YML124C, strain tub3, stronger effect = lower value 0.977 | S. cerevisiae deletion strains, locus YMR058W, strain fet3, stronger effect = lower value 0.977 | S. cerevisiae deletion strains, locus YMR078C, strain ctf18, stronger effect = lower value 0.968 | S. cerevisiae deletion strains, locus YMR125W, strain sto1, stronger effect = lower value 0.971 | S. cerevisiae deletion strains, locus YMR129W, stronger effect = lower value 0.962 | S. cerevisiae deletion strains, locus YMR205C, strain PFK2, stronger effect = lower value 0.944 | S. cerevisiae deletion strains, locus YMR223W, strain ubp8, stronger effect = lower value 0.987 | S. cerevisiae deletion strains, locus YMR231W, strain pep5, stronger effect = lower value 0.994 | S. cerevisiae deletion strains, locus YMR263W, strain SAP30, stronger effect = lower value 0.997 | S. cerevisiae deletion strains, locus YMR307W, strain GAS1, stronger effect = lower value 0.976 | S. cerevisiae deletion strains, locus YNL067W, strain RPL9B, stronger effect = lower value 1 | S. cerevisiae deletion strains, locus YNL071W, strain lat1, stronger effect = lower value 0.984 | S. cerevisiae deletion strains, locus YNL128W, strain TEP1, stronger effect = lower value 0.994 | S. cerevisiae deletion strains, locus YNL153C, strain GIM3, stronger effect = lower value 0.995 | S. cerevisiae deletion strains, locus YNL183C, strain NPR1, stronger effect = lower value 0.961 | S. cerevisiae deletion strains, locus YNL209W, strain ssb2, stronger effect = lower value 0.99 | S. cerevisiae deletion strains, locus YNL233W, strain BNI4, stronger effect = lower value 0.984 | S. cerevisiae deletion strains, locus YNL248C, strain rpa49, stronger effect = lower value 0.965 | S. cerevisiae deletion strains, locus YNL250W, strain rad50, stronger effect = lower value 0.974 | S. cerevisiae deletion strains, locus YNL271C, strain bni1, stronger effect = lower value 0.968 | S. cerevisiae deletion strains, locus YNL298W, strain CLA4, stronger effect = lower value 0.961 | S. cerevisiae deletion strains, locus YNL307C, strain MCK1, stronger effect = lower value 0.961 | S. cerevisiae deletion strains, locus YNL322C, strain KRE1 (second series), stronger effect = lower value 0.971 | S. cerevisiae deletion strains, locus YNL322C, strain KRE1, stronger effect = lower value 0.994 | S. cerevisiae deletion strains, locus YNR049C, strain mso1, stronger effect = lower value 0.962 | S. cerevisiae deletion strains, locus YNR052C, strain pop2, stronger effect = lower value 0.973 | S. cerevisiae deletion strains, locus YOL006C, strain TOP1, stronger effect = lower value 0.908 | S. cerevisiae deletion strains, locus YOL012C, strain htz1 1.05 | S. cerevisiae deletion strains, locus YOL147C, strain pex11, stronger effect = lower value 0.975 | S. cerevisiae deletion strains, locus YOR001W, strain rrp6, stronger effect = lower value 0.967 | S. cerevisiae deletion strains, locus YOR061W, strain CKA2, stronger effect = lower value 0.984 | S. cerevisiae deletion strains, locus YOR069W, strain VPS5, stronger effect = lower value 0.987 | S. cerevisiae deletion strains, locus YOR070C, strain gyp1, stronger effect = lower value 0.982 | S. cerevisiae deletion strains, locus YOR080W, strain dia2, stronger effect = lower value 0.956 | S. cerevisiae deletion strains, locus YOR083W, strain WHI5, stronger effect = lower value 0.967 | S. cerevisiae deletion strains, locus YOR106W, strain vam3, stronger effect = lower value 0.918 | S. cerevisiae deletion strains, locus YOR136W, strain idh2, stronger effect = lower value 0.979 | S. cerevisiae deletion strains, locus YOR144C, strain elg1, stronger effect = lower value 0.968 | S. cerevisiae deletion strains, locus YOR184W, strain ser1, stronger effect = lower value 0.972 | S. cerevisiae deletion strains, locus YOR231W, strain MKK1, stronger effect = lower value 0.961 | S. cerevisiae deletion strains, locus YOR265W, strain rbl2, stronger effect = lower value 0.976 | S. cerevisiae deletion strains, locus YOR270C, strain vph1, stronger effect = lower value 0.801 | S. cerevisiae deletion strains, locus YOR290C, strain snf2, stronger effect = lower value 0.987 | S. cerevisiae deletion strains, locus YOR316C, strain cot1, stronger effect = lower value 0.966 | S. cerevisiae deletion strains, locus YPL051W, strain arl3, stronger effect = lower value 0.991 | S. cerevisiae deletion strains, locus YPL055C, strain LGE1, stronger effect = lower value 0.998 | S. cerevisiae deletion strains, locus YPL078C, strain atp4, stronger effect = lower value 0.908 | S. cerevisiae deletion strains, locus YPL106C, strain sse1, stronger effect = lower value 1 | S. cerevisiae deletion strains, locus YPL240C, strain hsp82, stronger effect = lower value 0.994 | S. cerevisiae deletion strains, locus YPL241C, strain CIN2, stronger effect = lower value 0.996 | S. cerevisiae deletion strains, locus YPL256C, strain CLN2, stronger effect = lower value 0.97 | S. cerevisiae deletion strains, locus YPR119W, strain clb2, stronger effect = lower value 0.984 | S. cerevisiae deletion strains, locus YPR141C, strain kar3, stronger effect = lower value 0.956 | S. cerevisiae deletion strains, locus YPR163C, strain tif3, stronger effect = lower value 0.962 | S. cerevisiae deletion strains, locus YPR167C, strain met16, stronger effect = lower value 0.966 | S. cerevisiae deletion strains, strain wtn01, stronger effect = lower value 0.971 | S. cerevisiae strains, strain wild type, stronger effect = lower value 1.01
